Test results from PubChem BioAssay (EPA / NIEHS).
Records with an inconclusive call do not appear. The source made the active and inactive calls. Rule for the calls, unless noted: active = hit-call score of the fitted dose curve at least 0.9, where 1 is the maximum; inconclusive = response in the unintended direction; inactive = score below 0.9.

How the values were obtained:
[1] = molecular target: Cellular tumor antigen p53 (Homo sapiens) (UniProt P04637); assay: TOX21_p53_BLA_p5_ratio: Tox21 HCT-116 p53 Agonism Beta-lactamase Assay, Ratio, Phase 5 (AID 2283599)
In short: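 HCT-116 p53-bla cells (4000/well) plated 5 h, dosed with compound (217-fold DMSO dilution) for 16 h at 37 C; CCF4-AM substrate 2 h at room temperature. Activity is the 460/530 nm emission ratio (405 nm excitation), fitted in gain-of-signal direction versus DMSO.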

[2] = TOX21_p53_BLA_p5_viability: Viability Assessment in the Tox21 HCT-116 p53 Agonism Beta-lactamase Assay, Phase 5 (AID 2283600)
In short: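 Cells were plated at 4000/well, rested 5 h at 37C, then given compounds in DMSO (217-fold dilution) for 16 h at 37C, 5% CO2. Following the CCF4-AM beta-lactamase read, CellTiter-Glo was added and luminescence was read after 30 min at room temperature.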

[3] = TOX21_p53_BLA_p4_viability: Viability Assessment in the Tox21 HCT-116 p53 Agonism Beta-lactamase Assay, Phase 4 (AID 2283597);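 note: hits lower the luminescence signal meaning cytotoxicity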
In short: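 HCT116 p53-bla cells (4000/well) rested 5 h at 37C, then received compounds in DMSO (217-fold dilution) for 16 h at 37C, 5% CO2. CellTiter-Glo was added after the CCF4-AM read, and luminescence was read after 30 min at room temperature.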

[4] = molecular target: Cellular tumor antigen p53 (Homo sapiens) (UniProt P04637); assay: TOX21_p53_BLA_p4_ratio: Tox21 HCT-116 p53 Agonism Beta-lactamase Assay, Ratio, Phase 4 (AID 2283601)
In short: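 HCT-116 p53 beta-lactamase reporter cells (4000/well) preincubated 5 h, then compound (217-fold dilution of DMSO stock) for 16 h at 37C. CCF4-AM substrate added 2 h at room temperature; 460/530 nm emission ratio fitted upward versus DMSO.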

[5] = CCTE_Shafer_MEA_dev_firing_rate_mean: CCTE's Neural Network Formation Assay for Mean Firing Rate, Shafer Lab (AID 2284031; active = hit-call score of the fitted dose curve at least 0.9, where 1 is the maximum; inactive = score below 0.9)
In short: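 Primary rat cortical neurons on 48-well, 16-electrode MEAs (PEI-coated, laminin at plating), exposed from day 0 with compound renewed at DIV 5 and 9. Spikes recorded DIV 5, 7, 9, 12; well-mean firing rate collapsed to trapezoidal AUC, loss-of-signal vs DMSO.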

[6] = CCTE_Shafer_MEA_dev_per_burst_spike_percent: CCTE's Neural Network Formation Assay for Percent of Spikes in a Burst, Shafer Lab (AID 2284032; active = hit-call score of the fitted dose curve at least 0.9, where 1 is the maximum; inactive = score below 0.9)
In short: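 Rat primary cortical neurons on 16-electrode MEA wells, dosed from plating day 0 for 12 days with renewal on DIV 5 and 9; spikes-in-bursts percentage averaged over bursting electrodes, collapsed as AUC across days 5, 7, 9, 12; loss direction versus DMSO.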

[7] = CCTE_Shafer_MEA_dev_active_electrodes_number: CCTE's Neural Network Formation Assay for Number of Active Electrodes, Shafer Lab (AID 2284040)
In short: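 Rat cortical primary cultures, 1.5 x 10^5 cells/well, PEI-coated MEA, laminin drop. Continuous exposure DIV 0–12; full media/compound change DIV 5, 9. Readout: electrodes with mean firing ≥5 spikes/min; AUC across days; loss vs DMSO.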

[8] = CCTE_Shafer_MEA_dev_burst_rate: CCTE's Neural Network Formation Assay for Burst Rate, Shafer Lab (AID 2284042; active = hit-call score of the fitted dose curve at least 0.9, where 1 is the maximum; inactive = score below 0.9)
In short: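 Exposure ran continuously over 12 days of network development in rat cortical cultures, with compound refreshed during full media changes on DIV 5 and 9. Single-electrode bursts per recording time, well-mean over active electrodes, trapezoidal AUC across days 5–12, fitted downward relative to DMSO.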

[9] = CCTE_Shafer_MEA_dev_bursting_electrodes_number: CCTE's Neural Network Formation Assay for Number of Bursting Electrodes, Shafer Lab (AID 2284043)
In short: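 Primary rat cortical neurons plated on 16-electrode MEA wells, exposed from day 0 with compound renewed at DIV 5 and 9. Electrodes bursting ≥1 burst per 2 min counted on days 5, 7, 9 and 12; trapezoidal AUC across days, fitted for loss versus DMSO.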

[10] = CCTE_Shafer_MEA_dev_per_burst_interspike_interval: CCTE's Neural Network Formation Assay for Burst Interspike Interval, Shafer Lab (AID 2284044; active = hit-call score of the fitted dose curve at least 0.9, where 1 is the maximum; inactive = score below 0.9;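 note: mean spike spacing inside bursts as AUC over recordings on days 5 7 9 12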)
In short: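 Rat cortical primary cultures, 16 electrodes/well; compound from plating, renewed with full media change DIV 5 and 9. Spikes via adaptive detector; per-burst ISI well-mean over active bursting electrodes; AUC of DIV 5/7/9/12 recordings; loss-direction fit vs DMSO.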

[11] = CCTE_Shafer_MEA_dev_burst_duration_mean: CCTE's Neural Network Formation Assay for Mean Burst Duration, Shafer Lab (AID 2284045; active = hit-call score of the fitted dose curve at least 0.9, where 1 is the maximum; inactive = score below 0.9)
In short: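 Primary rat cortical neurons on 48-well 16-electrode MEA plates, exposed from day 0 with renewal at DIV 5 and 9; spontaneous activity recorded on days 5, 7, 9, 12. Well-mean burst duration across bursting electrodes, collapsed as trapezoidal AUC; DMSO baseline.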

[12] = CCTE_Shafer_MEA_dev_interburst_interval_mean: CCTE's Neural Network Formation Assay for Mean Interburst Interval, Shafer Lab (AID 2284046; active = hit-call score of the fitted dose curve at least 0.9, where 1 is the maximum; inactive = score below 0.9;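 note: well-mean interburst interval of bursting electrodes as AUC over four recording days; curve fitted for decrease in interburst interval relative to DMSO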)
In short: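 Primary rat cortical neurons on PEI-coated 48-well MEA plates (laminin added with cells at plating) (16 electrodes/well), exposed from plating day 0 with renewal at DIV 5 and 9. Mean inter-burst interval averaged over bursting electrodes, AUC across days 5, 7, 9, 12; DMSO baseline.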

[13] = CCTE_Shafer_MEA_dev_inter_network_spike_interval_mean: CCTE's Neural Network Formation Assay for Mean Inter-network Spike Interval, Shafer Lab (AID 2284047; active = hit-call score of the fitted dose curve at least 0.9, where 1 is the maximum; inactive = score below 0.9)
In short: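 Mean time between consecutive network-spike peaks, recorded extracellularly (adaptive spike detection) on DIV 5, 7, 9 and 12, summarized as trapezoidal AUC. Rat cortical cultures on MEAs dosed continuously days 0–12, re-dosed at feeds; loss-of-signal fit relative to DMSO.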

[14] = CCTE_Shafer_MEA_dev_network_spike_number: CCTE's Neural Network Formation Assay for Number of Network Spikes, Shafer Lab (AID 2284048; active = hit-call score of the fitted dose curve at least 0.9, where 1 is the maximum; inactive = score below 0.9)
In short: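 Primary rat cortical neurons on PEI/laminin 48-well MEA plates, dosed from plating day 0 for 12 days, renewed at DIV 5 and 9. Network spike counts recorded DIV 5, 7, 9, 12, collapsed as trapezoidal AUC; DMSO baseline.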

[15] = CCTE_Shafer_MEA_dev_network_spike_peak: CCTE's Neural Network Formation Assay for Mean Number of Electrodes in Network Spike, Shafer Lab (AID 2284049; active = hit-call score of the fitted dose curve at least 0.9, where 1 is the maximum; inactive = score below 0.9)
In short: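 Network-spike peak electrode count from recordings on days 5, 7, 9 and 12 was combined as trapezoidal area under the curve. Rat cortical cultures were treated continuously from plating, with compound renewed at each feed (DIV 5, 9); fits versus DMSO.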

[16] = CCTE_Shafer_MEA_dev_spike_duration_mean: CCTE's Neural Network Formation Assay for Mean Spike Duration, Shafer Lab (AID 2284051; active = hit-call score of the fitted dose curve at least 0.9, where 1 is the maximum; inactive = score below 0.9;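 note: mean network spike duration pooled as area under curve over DIV 5 to 12 recordings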)
In short: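 Spontaneous activity was recorded on days 5, 7, 9 and 12 from rat cortical cultures grown on microelectrode arrays and dosed continuously from day 0, with media and compound renewed after the DIV 5 and 9 recordings. Network-spike duration was collapsed by area under the curve.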

[17] = CCTE_Shafer_MEA_dev_per_network_spike_spike_number_mean: CCTE's Neural Network Formation Assay for Mean Number of Spikes in a Network Spike, Shafer Lab (AID 2284053; active = hit-call score of the fitted dose curve at least 0.9, where 1 is the maximum; inactive = score below 0.9)
In short: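 Mean spike count within each network spike, taken in a 0.05 s window at its peak, was recorded on days 5, 7, 9 and 12 and integrated as trapezoidal area under the curve. Rat cortical cultures on MEA plates received continuous compound from day 0, refreshed at medium changes on DIV 5 and 9.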

[18] = CCTE_Shafer_MEA_dev_per_network_spike_spike_percent: CCTE's Neural Network Formation Assay for Percent of Spikes in a Network Spike, Shafer Lab (AID 2284054; active = hit-call score of the fitted dose curve at least 0.9, where 1 is the maximum; inactive = score below 0.9)
In short: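 Rat primary cortical neurons were grown on 48-well MEA plates (16 electrodes/well), exposed from plating day 0 through day 12, with treatment renewed on DIV 5 and 9. Percent of spikes within 0.05 s network-spike peaks was measured, summarised as AUC across days 5, 7, 9, 12.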

[19] = CCTE_Shafer_MEA_dev_LDH: CCTE's Lactate Dehydrogenase Assay for Cytotoxicity in the Neural Network Formation Assay, Shafer Lab (AID 2284068);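 note: exposure for twelve days from plating with re-dosing on DIV 5 and 9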
In short: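 Primary rat cortical neurons were cultured on PEI-coated MEA plates and exposed from plating through day 12, with compound renewed at medium changes on DIV 5 and 9. LDH activity was read spectrophotometrically; loss of signal versus DMSO indicates reduced viability.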

[20] = CCTE_Shafer_MEA_dev_mutual_information_norm: CCTE's Neural Network Formation Assay for Mutual Information Normalization, Shafer Lab (AID 2284091; active = hit-call score of the fitted dose curve at least 0.9, where 1 is the maximum; inactive = score below 0.9)
In short: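 Primary rat cortical neurons on PEI-coated 48-well MEA plates, 1.5 x 10^5 cells/well, exposed from day 0 through day 12 with re-dosing at DIV 5 and 9. Mutual information between electrodes recorded days 5, 7, 9, 12; trapezoidal AUC, loss-of-signal fit versus DMSO.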

Measured: outcome

Sequence of Cellular tumor antigen p53 (Homo sapiens) (P04637 whole entry, looked up): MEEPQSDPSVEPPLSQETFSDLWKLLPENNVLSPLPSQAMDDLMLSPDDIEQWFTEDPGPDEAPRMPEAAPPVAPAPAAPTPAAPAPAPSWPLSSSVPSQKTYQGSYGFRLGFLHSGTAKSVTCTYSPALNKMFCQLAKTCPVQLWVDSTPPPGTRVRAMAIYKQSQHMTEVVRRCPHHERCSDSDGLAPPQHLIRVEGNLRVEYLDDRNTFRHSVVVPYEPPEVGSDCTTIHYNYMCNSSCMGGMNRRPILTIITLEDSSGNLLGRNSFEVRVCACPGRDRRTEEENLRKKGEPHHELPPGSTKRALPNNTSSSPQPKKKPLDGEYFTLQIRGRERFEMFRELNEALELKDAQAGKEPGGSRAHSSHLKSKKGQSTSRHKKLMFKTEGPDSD

CCCCCC[C@@H](O)C/C=C\CCCCCCCC(=O)OC
inactive: [1] | [2]

Nc1ccc([N+](=O)[O-])c(N)c1
inactive: [3] | [4]

CCCCC(=O)N(Cc1ccc(-c2ccccc2-c2nn[nH]n2)cc1)[C@@H](C(=O)O)C(C)C
inactive: [1]

CCCCCCCCCCCc1ccccc1
inactive: [3] | [4]

CCO/C([O-])=N/c1c[n+](N2CCOCC2)no1
inactive: [1] | [2]

CN[C@H]1CCc2cc(OC)c(OC)c(OC)c2-c2ccc(OC)c(=O)cc21
inactive: [1] | [4]

C=CC(C)(O)CCCC(C)CCCC(C)CCCC(C)C (stereo not drawn)
inactive: [2]

COc1ccc(-c2cc(=S)ss2)cc1
inactive: [3] | [4]

c1cc2c3c(c1)ccc1cccc(c13)C2
not listed: [1]
inactive: all other assays above
